Reference: publication PMC4336329 (PLoS ONE, 2015)
Hit rate of the full screen: of about 310,000 compounds, about 14,000 (4.5%) showed an effect of 50% or more. Effects have a minus sign here. The list comes from a sample in which strong results are over-represented; it also holds similar structures and randomly drawn compounds.

Target: human ether-à-go-go-related gene (hERG) potassium channel (human, UniProt Q12809)
Assay: primary screen, population patch clamp on CHO cells stably expressing hERG; higher = less effect of the substance
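Also: peak tail current of the secondary pulse compared with the same well before compound.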

human ether-à-go-go-related gene (hERG) potassium channel, sequence (Q12809 whole entry, looked up): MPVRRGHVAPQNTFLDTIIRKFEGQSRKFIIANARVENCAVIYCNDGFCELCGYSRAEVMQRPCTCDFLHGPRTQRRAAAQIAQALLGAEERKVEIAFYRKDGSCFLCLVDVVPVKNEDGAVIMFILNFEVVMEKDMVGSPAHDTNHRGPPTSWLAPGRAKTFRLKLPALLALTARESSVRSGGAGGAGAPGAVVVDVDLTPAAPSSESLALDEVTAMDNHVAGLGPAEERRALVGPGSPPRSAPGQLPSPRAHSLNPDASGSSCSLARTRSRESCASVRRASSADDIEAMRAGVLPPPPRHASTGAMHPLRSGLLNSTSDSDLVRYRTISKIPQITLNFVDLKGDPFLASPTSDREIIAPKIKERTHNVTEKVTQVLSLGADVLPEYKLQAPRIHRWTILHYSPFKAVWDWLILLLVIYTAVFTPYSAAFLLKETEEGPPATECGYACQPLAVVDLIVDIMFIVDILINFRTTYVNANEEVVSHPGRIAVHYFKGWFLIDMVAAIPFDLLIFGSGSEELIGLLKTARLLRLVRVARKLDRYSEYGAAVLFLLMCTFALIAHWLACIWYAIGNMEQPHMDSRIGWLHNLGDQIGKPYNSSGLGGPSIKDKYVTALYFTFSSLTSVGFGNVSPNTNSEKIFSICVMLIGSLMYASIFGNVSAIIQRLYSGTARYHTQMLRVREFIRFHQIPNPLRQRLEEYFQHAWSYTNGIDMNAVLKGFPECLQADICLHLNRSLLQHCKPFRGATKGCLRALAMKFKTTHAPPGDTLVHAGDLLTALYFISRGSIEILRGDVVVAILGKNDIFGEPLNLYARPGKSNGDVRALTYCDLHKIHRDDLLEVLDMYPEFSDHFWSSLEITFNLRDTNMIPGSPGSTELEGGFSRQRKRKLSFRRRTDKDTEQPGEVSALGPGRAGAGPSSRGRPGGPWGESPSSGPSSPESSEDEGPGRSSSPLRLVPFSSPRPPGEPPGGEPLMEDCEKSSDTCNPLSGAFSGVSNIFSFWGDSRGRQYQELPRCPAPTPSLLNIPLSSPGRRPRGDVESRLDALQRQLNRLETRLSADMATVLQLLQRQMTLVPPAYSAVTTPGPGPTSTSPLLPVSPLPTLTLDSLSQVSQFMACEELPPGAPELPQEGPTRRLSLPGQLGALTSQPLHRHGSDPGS

Point of comparison: CCCn1c(N)c(C(=O)CN(C)CC(=O)Nc2c(Cl)cccc2Cl)c(=O)[nH]c1=O, “hERG current change (%, negative = inhibition) at 10uM” value -9.48%. Against it:
- COc1ccc(N2C(=O)NC(=O)C(CCc3ccncc3)(CCc3ccncc3)C2=O)cc1 — lower, -23.6%
- Cc1ccc(N2C(=O)NC(=O)C(CCc3ccccn3)(Cc3ccc(F)cc3)C2=O)cc1 (stereo not shown) — higher, 12.9%
- O=C1NC(=O)C(CCc2ccncc2)(Cc2cccc(Cl)c2Cl)C(=O)N1c1ccc(Br)cc1 (stereo not shown) — lower, -11%
- Cc1ccc(N2C(=O)NC(=O)C(CCc3ccncc3)(Cc3cccc(Cl)c3Cl)C2=O)cc1 (stereo not shown) — higher, 6.14%
- O=C1NC(=O)C(CCc2ccncc2)(CCc2ccccn2)C(=O)N1c1ccc(Br)cc1 (stereo not shown) — lower, -75.6%
- CCc1ccc(N2C(=O)NC(=O)C(CCc3ccncc3)(CCc3ccncc3)C2=O)cc1 — lower, -69.9%
- CCOC(=O)c1c(C)[nH]c(C=O)c1Cc1cccc(Cl)c1 — higher, 6.47%
- C/C=C/c1cc(OC)c2c(c1)[C@H](C)[C@@H](c1ccc(O)c(OC)c1)O2 — higher, 15.9%
- O=C(CN1C(=O)NC2(CCCCCC2)C1=O)Nc1ccc(S(=O)(=O)N2CCOCC2)cc1 — higher, 9.75%
- Cc1ccccc1COc1ccc(-c2nn[nH]n2)cc1 — higher, 13%
- COc1ccccc1CNC(=O)C1CC2Cn3c(nc4cc(C)c(C)cc43)C2N1C (stereo not shown) — lower, -27%
- CN1C(C(=O)NCc2ccco2)CC2Cn3c(nc4cc(Cl)c(Cl)cc43)C21 (stereo not shown) — lower, -43.2%
- Cc1ccc(CNC(=O)C2CC3Cn4c(nc5cc(Cl)c(Cl)cc54)C3N2C)o1 (stereo not shown) — lower, -58.5%
- Cc1cc2nc3n(c2cc1C)CC1CC(C(=O)NCCC(C)C)N(C)C31 (stereo not shown) — higher, 1.81%
- CN1C(C(=O)NCC2CC2)CC2Cn3c(nc4cc(Cl)c(Cl)cc43)C21 (stereo not shown) — lower, -34.3%
- COc1ccccc1CNC(=O)C1CC2Cn3c(nc4cc5ccccc5cc43)C2N1C (stereo not shown) — lower, -43.8%
- Cc1ccc(CNC(=O)C2CC3Cn4c(nc5ccccc54)C3N2C)o1 (stereo not shown) — higher, -0.36%
- Cc1ccc(CNC(=O)C2CC3Cn4c(nc5cc(C)c(C)cc54)C3N2C)o1 (stereo not shown) — lower, -36.9%
- COc1ccccc1CNC(=O)C1CC2Cn3c(nc4cc(Cl)c(Cl)cc43)C2N1C (stereo not shown) — lower, -65.4%
- CN1C(C(=O)NCc2cccc(Br)c2)CC2Cn3c(nc4cc(Cl)c(Cl)cc43)C21 (stereo not shown) — lower, -75.8%
- COCCNC(=O)C1CC2Cn3c(nc4cc(Cl)c(Cl)cc43)C2N1C (stereo not shown) — lower, -26.5%
- CC(C)CCNC(=O)C1CC2Cn3c(nc4cc(Cl)c(Cl)cc43)C2N1C (stereo not shown) — lower, -56%
- COc1ccc(CCN(C)C(=O)CCCN2C(=O)c3cccc4cccc(c34)C2=O)cc1OC — lower, -35.5%
- O=C(O)C1CCCCC1C(=O)Nc1ccccc1Cl (stereo not shown) — higher, 15.1%
- O=C(CN1C(=O)c2ccccc2C1=O)N1CCN(C2c3ccccc3-c3ccccc32)CC1 — lower, -23.1%
- O=C(/C=C/c1ccco1)NCC1COc2ccccc2O1 (stereo not shown) — higher, -0.808%
- O=C(NC1CCCCC1)N1CCSC1=Nc1ccccc1 — higher, -5.04%
- CCOCCCNC(=O)c1c(C)c(C(=O)OCC)n(C)c1C — higher, 15.3%
- CCOC(=O)N1N=C(c2ccccc2)CC1(O)C(C)(F)F (stereo not shown) — higher, 12.1%
- C=CCNC(=O)C1CC2Cn3c(nc4cc(Cl)c(Cl)cc43)C2N1C (stereo not shown) — lower, -35.4%
- CN1C(C(=O)NCc2ccccc2)CC2Cn3c(nc4cc(Cl)c(Cl)cc43)C21 (stereo not shown) — lower, -65.6%
- COc1ccc(Nc2nnc(-c3ccc(C(=O)NCCO)cc3)c3ccccc23)cc1 — higher, -4.6%
- O=C(NCCO)c1ccc(-c2nnc(Nc3ccc(O)cc3)c3ccccc23)cc1 — higher, 16.8%
- Cc1ccccc1Nc1nnc(-c2ccc(C(=O)NCCO)cc2)c2ccccc12 — lower, -65.9%
- CCC(C)[C@H](NC(=O)C1CCN(C(=O)[C@H](Cc2ccccc2)NC(=O)OC(C)(C)C)CC1)C(=O)O (stereo partly shown) — higher, -1.42%
- COc1ccc(-c2oc(NC(=O)c3ccc(C)cc3)c(C#N)c2-c2ccc(OC)cc2)cc1 — lower, -11.6%
- O=C(C1=C[C@@H](c2coc3ccccc3c2=O)C[C@@H](OCc2ccc(CO)cc2)O1)N1CCN(Cc2ccc3c(c2)OCO3)CC1 — lower, -66.1%
- O=C(C1=C[C@H](c2coc3ccccc3c2=O)C[C@H](OCc2ccc(CO)cc2)O1)N1CCN(Cc2ccc3c(c2)OCO3)CC1 — lower, -57.2%
- O=C(C1=C[C@@H](c2csc3ccccc23)C[C@@H](OCCCCO)O1)N1CCN(Cc2ccc3c(c2)OCO3)CC1 — lower, -11%
- CC(=O)n1cc([C@@H]2C=C(C(=O)N3CCN(Cc4ccc5c(c4)OCO5)CC3)O[C@H](OCc3ccc(CO)cc3)C2)c2ccccc21 — lower, -17.5%
- O=C(C1=C[C@H](c2csc3ccccc23)C[C@H](OCc2ccc(CO)cc2)O1)N1CCN(Cc2ccc3c(c2)OCO3)CC1 — higher, 12.4%
- O=C(C1=C[C@H](c2coc3ccccc3c2=O)C[C@H](OCCCCO)O1)N1CCN(Cc2ccc3c(c2)OCO3)CC1 — lower, -64.4%
- CN1CCN(C(=O)C2=C[C@@H](c3coc4ccccc4c3=O)C[C@@H](OCc3ccc(CO)cc3)O2)CC1 — lower, -22.5%
- O=C(C1=C[C@@H](c2coc3ccccc3c2=O)C[C@@H](OCCCCO)O1)N1CCN(Cc2ccc3c(c2)OCO3)CC1 — lower, -49.7%
- O=C(C1=C[C@@H](c2csc3ccccc23)C[C@@H](OCc2ccc(CO)cc2)O1)N1CCN(Cc2ccc3c(c2)OCO3)CC1 — higher, 1.69%
- Cc1ccccc1NC(=O)NNC(=O)OC(C)(C)C — higher, -6.37%
- O=C(C1CCCCN1S(=O)(=O)c1ccccc1)N1CCCCC1 (stereo not shown) — higher, -1.03%
- N#Cc1ccc(C23CC4(C2)[C@H](CN(Cc2ccc(-c5ccccc5)cc2)[C@@H]4c2ccccc2)C3c2ccc(C(F)(F)F)cc2)cc1 (stereo partly shown) — higher, 6.84%
- CC(O)[C@H]1CNC(=O)C(=O)N1CCc1cccc(F)c1 (stereo partly shown) — higher, 21%
- COC(=O)c1c(C)[nH]c(C(=O)CN(C)CC(=O)Nc2cccc(F)c2)c1C — lower, -22.2%
- CCCn1c(N)c(C(=O)CN(C)CC(=O)Nc2ccc(F)cc2)c(=O)[nH]c1=O — lower, -70.6%
- CCCn1c(N)c(C(=O)CN(C)CC(=O)Nc2ccccc2C(F)(F)F)c(=O)[nH]c1=O — higher, -0.764%
- CCCn1c(N)c(C(=O)CN(C)CC(=O)Nc2cccc(F)c2)c(=O)[nH]c1=O — lower, -75.1%
- CCCn1c(N)c(C(=O)CN(C)CC(=O)Nc2ccccc2CC)c(=O)[nH]c1=O — lower, -42%
- O=C(NCCC1=CCCCC1)c1ccc([N+](=O)[O-])cc1 — lower, -14.9%
- O=C(CCc1ccc(S(=O)(=O)N2CCCCC2)cc1)c1nnc(-c2ccccc2)o1 — lower, -12.7%
- CCC(C)NC(=O)CN(C1CCCCC1)S(C)(=O)=O (stereo not shown) — higher, 9.11%
- Cc1cc(N)n2ncc(-c3cccc(Br)c3)c2n1 — higher, -2.75%
- Cc1cc(-n2c(C)cc(C(=O)CSc3nncn3C(C)C)c2C)no1 — higher, 9.21%
- O=C1CCCN1CC(=O)N1CCCC(N2CCN(c3cccc(Cl)c3)CC2)C1 (stereo not shown) — higher, 8.15%
- CCCC(c1nnnn1Cc1ccc(OC)cc1)N1CCN(c2ccccc2OC)CC1 (stereo not shown) — higher, -8.59%
- CCCC(c1nnnn1Cc1ccc(F)cc1)N1CCN(C2CCCCC2)CC1.Cl (stereo not shown) — lower, -62.4%
- CCC(c1nnnn1Cc1cccs1)N1CCN(C2CCCC2)CC1.Cl (stereo not shown) — lower, -22.3%
- CCC(c1nnnn1Cc1ccc(F)cc1)N1CCN(C)CC1 (stereo not shown) — higher, -1.38%
- CCCC(c1nnnn1CS(=O)(=O)c1ccc(C)cc1)N1CCN(C2CCCC2)CC1.Cl (stereo not shown) — lower, -37.5%
- CCCC(c1nnnn1Cc1ccc(F)cc1)N1CCN(CC)CC1 (stereo not shown) — lower, -53%
- CC(C)C(c1nnnn1Cc1ccc(F)cc1)N1CCN(C2CCCC2)CC1 (stereo not shown) — lower, -38.2%
- CCCC(c1nnnn1Cc1cccs1)N1CCN(C2CCCC2)CC1.Cl (stereo not shown) — lower, -29%
- CCC(c1nnnn1Cc1ccc(F)cc1)N1CCN(C2CCCCC2)CC1.Cl (stereo not shown) — lower, -53%
- CC(C)C(c1nnnn1Cc1ccc(F)cc1)N1CCSCC1 (stereo not shown) — lower, -20.7%
- CC(C)C(c1nnnn1Cc1ccc(F)cc1)N1CCN(C2CCCCC2)CC1 (stereo not shown) — lower, -61.3%
- CCCC(c1nnnn1Cc1ccc(F)cc1)N1CCN(C)CC1 (stereo not shown) — higher, -2.88%
- CCCN1C(=O)C(O)(CC(=O)c2ccc3c(c2)OCCO3)c2ccccc21 (stereo not shown) — higher, 7.24%
- Cc1nn(CC(=O)Nc2ccc(C(=O)N3CCCC3)cc2)c(=O)c2ccccc12 — higher, -1.72%
- CCN(c1cccc(C)c1)S(=O)(=O)c1c(C)[nH]c(C)c1C(=O)N1CCCCC1 — higher, 5.45%
- O=C(O)c1cccc(CSc2nnc(Cc3ccccc3)o2)c1 — higher, -5.18%
- Cc1cc(C)n2nc(C(=O)Nc3ccc4c(c3)OCO4)nc2n1 — higher, -1.25%
- Cc1nc(NC(=O)CN2CCCCC2)sc1C(=O)N(C)C — higher, 1.37%
